From the supplement of paper PMC11219838
Values without a mark were called inactive.

system: Caenorhabditis elegans L1 (N2); test: survival and reproduction score of C. elegans L1 (0: 0-10 living worms, 1: 11-20, 2: 21-50, 3: >50, 4: overgrown) (score 0-4); higher = more worms, less nematicidal, active = 1 or less; extreme values may be limits of the assay; details: 60 µM; 6 days; temperature: 20 °C
Method in brief: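 After compound was pinned to 60 µM final (0.6% v/v DMSO) into wells with roughly 20 synchronized C. elegans N2 L1s and E. coli HB101 in liquid NGM, the sealed 96-well plates were shaken at 200 rpm for 6 days at 20 °C. Under a dissection microscope, survival and reproduction were graded ordinally by living worms per well. A grade of 0 stood for 0–10 worms and 4 for overgrown, starved wells; two biological replicates were averaged.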

Row | SMILES | survival and reproduction score
1 | N#Cc1ccccc1CSc1nnc(-c2ccco2)o1 | 4
2 | COc1ccccc1-c1noc(-c2ccccc2C)n1 | 4
3 | COc1ccc(-c2nnc(SCc3csc(N)n3)o2)cc1 | 4
4 | CCCc1ccc(-c2nc(-c3cccnc3)no2)cc1 | 0 (active)
5 | Cc1ccccc1-c1nnc(SCC(=O)Nc2cc(C(F)(F)F)ccc2N2CCOCC2)o1 | 4
6 | N#Cc1ccccc1CSc1nnc(-c2ccncc2)o1 | 4
7 | COc1ccc(CC(=O)Nc2ccc(-c3noc(-c4ccccc4Br)n3)cc2)cc1 | 4
8 | Clc1cc(Br)ccc1OCc1nc(-c2ccccc2)no1 | 4
9 | Cc1ccc(OCc2nc(-c3ccc(Cl)cc3)no2)cc1C | 4
10 | Cc1ccccc1-c1nnc(SCc2ccccc2Cl)o1 | 4
11 | CCOc1nc(-c2ccccc2)ccc1-c1noc(CC)n1 | 4
12 | Cc1ccc(-c2noc(COc3ccc(Cl)cc3C)n2)cc1 | 2
13 | Cc1ccc(-c2nc(-c3ccc(F)cc3)no2)cc1 | 0 (active)
14 | O=C(CSc1nnc(-c2ccncc2)o1)Nc1cc(Cl)cc(Cl)c1 | 4
15 | Cc1cc(OC(C)c2nc(-c3cccnc3)no2)ccc1Cl (centres undefined) | 4
16 | CCOc1ccccc1-c1nc(-c2ccc(Cl)cc2)no1 | 4
17 | CCn1cc(C(=O)CSc2nnc(-c3ccccc3)o2)c2ccccc21 | 4
18 | Clc1ccc(OCc2nc(-c3ccncc3)no2)cc1 | 4
19 | CNC(=O)c1ccccc1-c1nc(-c2ccc(Cl)cc2)no1 | 4
20 | Cc1ccc(CSc2nnc(-c3ccco3)o2)c(C)c1 | 0 (active)

Row | SMILES | survival and reproduction score
21 | CC1Cc2ccccc2N1C(=O)CSc1nnc(-c2ccccc2)o1 (centres undefined) | 4
22 | COc1ccc(-c2noc(COc3ccc(Cl)c(C)c3)n2)cc1 | 4
23 | COc1ccccc1OCc1nc(-c2ccccc2)no1 | 4
24 | O=C(CSc1nnc(-c2cccc(Br)c2)o1)N1CCCCC1 | 4
25 | COc1ccc(Cl)cc1NC(=O)CSc1nnc(-c2ccncc2)o1 | 4
26 | Ic1ccc(-c2nc(-c3cccnc3)no2)cc1 | 0 (active)
27 | Cc1csc(NC(=O)CSc2nnc(-c3ccccc3Cl)o2)n1 | 4
28 | COc1ccccc1-c1nnc(SCC(=O)Nc2ccc(Br)cn2)o1 | 4
29 | COc1ccc(-c2noc(-c3cccc(Cl)c3)n2)cc1 | 4
30 | COc1ccc(-c2noc(-c3cccc(F)c3)n2)cc1 | 4
31 | COc1nc(-c2ccccc2)ccc1-c1noc(-c2ccco2)n1 | 1 (active)
32 | Brc1ccc(CSc2nnc(-c3ccncc3)o2)cc1 | 4
33 | Cc1ccc(-c2noc(-c3ccccc3OCC(N)=O)n2)cc1 | 4
34 | Cc1ccccc1OCc1nc(-c2ccccc2)no1 | 4
35 | O=C(CSc1nnc(-c2ccccc2)o1)c1ccc(Br)cc1 | 4
36 | COC(=O)c1ccc(Cl)c(NC(=O)CSc2nnc(-c3ccc(Cl)cc3)o2)c1 | 4
37 | COc1ccccc1-c1nc(-c2ccc(C)cc2)no1 | 4
38 | Cc1ccc(-c2noc(COc3cc(C)ccc3C)n2)cc1 | 4
39 | O=C(CSc1nnc(-c2cccc(Cl)c2)o1)Nc1nccs1 | 4
